Hit rate of the full screen: of about 5,500 compounds, about 2,000 (36%) were called active. Roughly 18% stayed inconclusive and do not appear here. No stated cut-off is given here; in the data, active means normalized growth mostly below about 0.91 (no sharp cut-off); inconclusive means no clear call, values can overlap the other calls; inactive means mostly above about 0.92. Some of the results follow.
Experiment: chemical genetic growth profiling, strain panel (AID 1159580);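 further: tested at 20 µM; growth read once vehicle control cultures reached saturation at 30 °C; 1 = growth at the plate median or of vehicle wells; lower values mean less growth of the strain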
Conditions: growth OD

Measured: normalized growth

O=C1C(O)=C(O)C(=O)C(O)=C1O
inactive: S. cerevisiae deletion strains, locus YJR075W, strain HOC1, hits give low values 0.999 | S. cerevisiae deletion strains, locus YKL009W, strain mrt4, hits give low values 0.983 | S. cerevisiae deletion strains, locus YKL068W, hits give low values 0.979 | S. cerevisiae deletion strains, locus YKL085W, strain MDH1 (second series), hits give low values 0.956 | S. cerevisiae deletion strains, locus YKL085W, strain MDH1, hits give low values 0.956 | S. cerevisiae deletion strains, locus YKL160W, strain elf1, hits give low values 1.03 | S. cerevisiae deletion strains, locus YKL190W, strain CNB1, hits give low values 0.98 | S. cerevisiae deletion strains, locus YKR001C, strain vps1, hits give low values 0.995 | S. cerevisiae deletion strains, locus YKR026C, strain gcn3, hits give low values 1.02 | S. cerevisiae deletion strains, locus YKR091W, strain srl3, hits give low values 0.999 | S. cerevisiae deletion strains, locus YLL001W, strain dnm1, hits give low values 1.01 | S. cerevisiae deletion strains, locus YLL026W, hits give low values 1.02 | S. cerevisiae deletion strains, locus YLL041C, strain sdh2, hits give low values 1.01 | S. cerevisiae deletion strains, locus YLR027C, strain aat2, hits give low values 1.02 | S. cerevisiae deletion strains, locus YLR039C, strain RIC1, hits give low values 0.957 | S. cerevisiae deletion strains, locus YLR058C, strain SHM2, hits give low values 0.98 | S. cerevisiae deletion strains, locus YLR102C, strain apc9, hits give low values 0.989 | S. cerevisiae deletion strains, locus YLR113W, strain HOG1, hits give low values 0.969 | S. cerevisiae deletion strains, locus YLR221C, strain rsa3, hits give low values 1 | S. cerevisiae deletion strains, locus YLR258W, strain gsy2, hits give low values 1.03 | S. cerevisiae deletion strains, locus YLR262C, strain YPT6 (second series), hits give low values 0.995 | S. cerevisiae deletion strains, locus YLR262C, strain YPT6, hits give low values 0.946 | S. cerevisiae deletion strains, locus YLR268W, strain sec22, hits give low values 0.964 | S. cerevisiae deletion strains, locus YLR320W, strain mms22, hits give low values 1.01 | S. cerevisiae deletion strains, locus YLR330W, strain CHS5, hits give low values 1.01 | S. cerevisiae deletion strains, locus YLR342W, strain FKS1 (second series), hits give low values 1.07 | S. cerevisiae deletion strains, locus YLR342W, strain FKS1, hits give low values 1.01 | S. cerevisiae deletion strains, locus YLR357W, strain rsc2, hits give low values 0.989 | S. cerevisiae deletion strains, locus YLR370C, strain arc18, hits give low values 1.01 | S. cerevisiae deletion strains, locus YLR371W, strain rom2, hits give low values 1 | S. cerevisiae deletion strains, locus YLR384C, strain iki3, hits give low values 1.03 | S. cerevisiae deletion strains, locus YLR418C, strain cdc73, hits give low values 0.944 | S. cerevisiae deletion strains, locus YML016C, strain PPZ1, hits give low values 0.988 | S. cerevisiae deletion strains, locus YML032C, strain rad52, hits give low values 1.01 | S. cerevisiae deletion strains, locus YML120C, strain ndi1, hits give low values 1.01 | S. cerevisiae deletion strains, locus YML124C, strain tub3, hits give low values 0.997 | S. cerevisiae deletion strains, locus YMR058W, strain fet3, hits give low values 1.02 | S. cerevisiae deletion strains, locus YMR078C, strain ctf18, hits give low values 0.995 | S. cerevisiae deletion strains, locus YMR125W, strain sto1, hits give low values 1.02 | S. cerevisiae deletion strains, locus YMR129W, hits give low values 1.01 | S. cerevisiae deletion strains, locus YMR205C, strain PFK2, hits give low values 1 | S. cerevisiae deletion strains, locus YMR223W, strain ubp8, hits give low values 1.03 | S. cerevisiae deletion strains, locus YMR231W, strain pep5, hits give low values 1 | S. cerevisiae deletion strains, locus YMR263W, strain SAP30, hits give low values 0.96 | S. cerevisiae deletion strains, locus YMR307W, strain GAS1, hits give low values 1.03 | S. cerevisiae deletion strains, locus YNL067W, strain RPL9B, hits give low values 0.969 | S. cerevisiae deletion strains, locus YNL071W, strain lat1, hits give low values 1.02 | S. cerevisiae deletion strains, locus YNL128W, strain TEP1, hits give low values 0.944 | S. cerevisiae deletion strains, locus YNL153C, strain GIM3, hits give low values 0.956 | S. cerevisiae deletion strains, locus YNL183C, strain NPR1, hits give low values 0.927 | S. cerevisiae deletion strains, locus YNL209W, strain ssb2, hits give low values 1 | S. cerevisiae deletion strains, locus YNL233W, strain BNI4, hits give low values 0.982 | S. cerevisiae deletion strains, locus YNL248C, strain rpa49, hits give low values 1.05 | S. cerevisiae deletion strains, locus YNL250W, strain rad50, hits give low values 0.966 | S. cerevisiae deletion strains, locus YNL271C, strain bni1, hits give low values 0.998 | S. cerevisiae deletion strains, locus YNL298W, strain CLA4, hits give low values 0.98 | S. cerevisiae deletion strains, locus YNL307C, strain MCK1, hits give low values 1.02 | S. cerevisiae deletion strains, locus YNL322C, strain KRE1 (second series), hits give low values 1.02 | S. cerevisiae deletion strains, locus YNL322C, strain KRE1, hits give low values 0.98 | S. cerevisiae deletion strains, locus YNR049C, strain mso1, hits give low values 1.01 | S. cerevisiae deletion strains, locus YNR052C, strain pop2, hits give low values 1.02 | S. cerevisiae deletion strains, locus YOL006C, strain TOP1, hits give low values 0.968 | S. cerevisiae deletion strains, locus YOL012C, strain htz1 0.781 | S. cerevisiae deletion strains, locus YOL147C, strain pex11, hits give low values 0.993 | S. cerevisiae deletion strains, locus YOR001W, strain rrp6, hits give low values 0.999 | S. cerevisiae deletion strains, locus YOR061W, strain CKA2, hits give low values 0.961 | S. cerevisiae deletion strains, locus YOR069W, strain VPS5, hits give low values 1 | S. cerevisiae deletion strains, locus YOR070C, strain gyp1, hits give low values 1.01 | S. cerevisiae deletion strains, locus YOR080W, strain dia2, hits give low values 1.02 | S. cerevisiae deletion strains, locus YOR083W, strain WHI5, hits give low values 0.984 | S. cerevisiae deletion strains, locus YOR106W, strain vam3, hits give low values 1.02 | S. cerevisiae deletion strains, locus YOR136W, strain idh2, hits give low values 0.999 | S. cerevisiae deletion strains, locus YOR144C, strain elg1, hits give low values 0.989 | S. cerevisiae deletion strains, locus YOR184W, strain ser1, hits give low values 1.08 | S. cerevisiae deletion strains, locus YOR231W, strain MKK1, hits give low values 0.987 | S. cerevisiae deletion strains, locus YOR265W, strain rbl2, hits give low values 1.01 | S. cerevisiae deletion strains, locus YOR270C, strain vph1, hits give low values 1.05 | S. cerevisiae deletion strains, locus YOR290C, strain snf2, hits give low values 1.02 | S. cerevisiae deletion strains, locus YOR316C, strain cot1, hits give low values 0.988 | S. cerevisiae deletion strains, locus YPL051W, strain arl3, hits give low values 1.01 | S. cerevisiae deletion strains, locus YPL055C, strain LGE1, hits give low values 0.898 | S. cerevisiae deletion strains, locus YPL078C, strain atp4, hits give low values 1.03 | S. cerevisiae deletion strains, locus YPL106C, strain sse1, hits give low values 1.03 | S. cerevisiae deletion strains, locus YPL240C, strain hsp82, hits give low values 1.01 | S. cerevisiae deletion strains, locus YPL241C, strain CIN2, hits give low values 0.991 | S. cerevisiae deletion strains, locus YPL256C, strain CLN2, hits give low values 0.964 | S. cerevisiae deletion strains, locus YPR119W, strain clb2, hits give low values 0.996 | S. cerevisiae deletion strains, locus YPR141C, strain kar3, hits give low values 0.952 | S. cerevisiae deletion strains, locus YPR163C, strain tif3, hits give low values 0.998 | S. cerevisiae deletion strains, locus YPR167C, strain met16, hits give low values 0.99 | S. cerevisiae deletion strains, strain wtn01, hits give low values 0.994 | S. cerevisiae strains, strain wild type, hits give low values 0.989
